Measured values from PubChem BioAssay AID540336 (Broad Institute, 2011).
The whole screen tested about 330,000 compounds, of which about 520 (0.16%) were called active. The entries come from a sample that favours actives as a whole. A number with no mark means an inactive call.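 Rule for the calls: active = inhibition of at least 50% in every replicate; inconclusive = best replicate reaches 50% inhibition but some replicates fall short; inactive = the rest.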

The compounds below were run against Histone acetyltransferase RTT109 (Candida albicans (strain SC5314 / ATCC MYA-2876)) (UniProt Q5AAJ8) (assay: inhibitors of C. albicans Rtt109/Vps75 HAT, primary screen, biochemical, ThioGlo CoA-SH fluorescence, plate reader (AID 540336)). Conditions: purified Rtt109/Vps75, ThioGlo CoA-SH fluorescence, 4 h; at 34.9 µM; active compounds read high.
Chain of Histone acetyltransferase RTT109 (Candida albicans (strain SC5314 / ATCC MYA-2876)) (Q5AAJ8 whole entry, looked up): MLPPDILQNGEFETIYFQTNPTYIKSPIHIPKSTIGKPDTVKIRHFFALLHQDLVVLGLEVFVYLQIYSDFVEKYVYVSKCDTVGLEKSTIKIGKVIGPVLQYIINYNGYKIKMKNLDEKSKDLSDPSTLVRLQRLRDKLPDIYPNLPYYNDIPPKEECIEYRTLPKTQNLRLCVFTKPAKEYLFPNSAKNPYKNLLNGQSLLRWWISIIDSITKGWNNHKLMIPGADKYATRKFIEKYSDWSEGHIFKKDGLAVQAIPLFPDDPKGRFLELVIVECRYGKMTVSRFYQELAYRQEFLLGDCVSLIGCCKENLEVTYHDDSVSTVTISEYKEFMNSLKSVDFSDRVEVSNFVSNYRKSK
CC(C)(C)c1nnc2sc(SCC(O)=C(C#N)c3nc4ccccc4[nH]3)nn2c1=O showed an inhibition of -1.69%.
In the case of CCOc1ccc(-n2c(SCC(=O)OC)nc3sc4c(c3c2=O)CCN(C)C4)cc1, the inhibition is reported as -6.79%.
In the case of CCOc1cc(C=NNC(=O)CCCC(=O)NN=Cc2ccc(O)c(OCC)c2)ccc1O, the inhibition is reported as 3.06%.
O=c1[nH]c2ccccc2n2c(-c3ccccc3)nnc12 was tested, and the inhibition was 127% (active).
Work on O=c1[nH]n2c(-c3ccccc3)nc(O)c2c2ccccc12 yielded an inhibition of -9.47%.
CCCCN(C(=O)c1cccc(N2C(=O)c3ccccc3C2=O)c1)c1c(N)n(CCCC)c(=O)[nH]c1=O was tested, and the inhibition was 6%.
Work on C=CCn1c(=O)n(C)c2c(=O)n(C)c(=O)n(C)c21 yielded an inhibition of 1.91%.
N#Cc1c(NC(=O)C2CC(Cl)=CCC2C(=O)O)sc2c1CCCCC2 (stereo unspecified) showed an inhibition of -0.566%.
Work on O=C(c1cccnc1)N(Cc1ccccc1)C(=O)c1cccnc1 yielded an inhibition of 7.15%.
With Oc1cccc(CCc2ccccn2)c1 the inhibition was -14.8%.
For CN(C(=O)CN1C(=O)/C(=C/c2ccc(Cl)cc2)SC1=S)C1CCS(=O)(=O)C1 (stereo unspecified), the inhibition was -24.5%.
With COC(=O)c1c(NC(=O)CSc2nncs2)sc2c1CCCCC2 the inhibition was -2.31%.
Work on O=C1OCC2=C1C(c1ccc(Cl)cc1)c1cc3c(cc1O2)OCO3 (stereo unspecified) yielded an inhibition of 8.44%.
CC(=O)Nc1c2c(nn1-c1cccc(C)c1)CSC2 showed an inhibition of -4.46%.
In the case of O=C(Nc1ccc(-c2csc(Nc3cccc(C(F)(F)F)c3)n2)cc1)c1cccc(C(F)(F)F)c1, the inhibition is reported as -6.03%.
Compound O=C(CCC(=O)N1CCN(S(=O)(=O)c2ccc(Cl)cc2)CC1)NCc1cccc(C(F)(F)F)c1 has an inhibition of -0.722%.
CC1C(C)N(C(=O)CCl)c2ccccc2N1C(=O)CCl (stereo unspecified) gave an inhibition of -6.55%.
With Cc1ccc(S(=O)(=O)n2oc(=O)c(C3CCCCC3)c2N)cc1 the inhibition was 0.705%.
In the case of COc1ccc(CCC(=O)Nc2ccc(Cl)c(S(=O)(=O)N3CCOCC3)c2)cc1OC, the inhibition is reported as 4.5%.
With Nc1ccccc1SC(C[N+](=O)[O-])c1ccccc1 (stereo unspecified) the inhibition was 108% (active).
In the case of COc1ccc(C(=O)N(C)Cc2ccc(OC)c(OC)c2OC)cc1S(=O)(=O)N1CCOCC1, the inhibition is reported as 1.9%.
O=C1CC(c2ccccc2)C(c2ccccc2)=NN1 (stereo unspecified) was tested, and the inhibition was 6.56%.
With O=[N+]([O-])c1ccc(N=NNc2ccc([N+](=O)[O-])cc2)cc1 the inhibition was 2.16%.
With FC(F)(F)C1CCCN(c2nsc3ccccc23)C1 (stereo unspecified) the inhibition was 129% (active).
CCc1c(Nc2ccccc2Cl)nc(N)[nH]c1=O was tested, and the inhibition was 4.46%.
Compound CC12CCCCC1=CC(=O)CC2 (stereo unspecified) has an inhibition of -10.3%.
COC(=O)c1c(NC(=O)C2CC(C)=C(C)CC2C(=O)O)sc2c1CCCCC2 (stereo unspecified) was tested, and the inhibition was 56.5% (active).
For COc1ccc(Cl)cc1C=CC=NNC(=O)c1ccncc1, the inhibition was -2.75%.
Work on Cc1ccccc1Nc1nc(-c2cccnc2)cs1 yielded an inhibition of -4.39%.
Work on Cc1c(CCO)sc[n+]1CC(=O)OC12CC3CC(CC(C3)C1)C2 yielded an inhibition of 2.54%.
In the case of NC(=O)C1CCN(C(=O)c2cc(S(=O)(=O)N3CCN(c4ccccc4)CC3)ccc2Cl)CC1, the inhibition is reported as -0.602%.
For CC(=O)Nc1cccc(-c2csc(Nc3cccc(C)n3)n2)c1, the inhibition was 65% (active).
With CCNC(=S)NCC the inhibition was 3.05%.
O=C(O)C(=Cc1ccccc1[N+](=O)[O-])c1ccccc1 was tested, and the inhibition was -1.92%.
Work on CC(C)[C@@H](C(=O)OCC(=O)c1ccc2c(c1)NC(=O)CO2)N1C(=O)c2ccccc2C1=O yielded an inhibition of 2.17%.
COc1ccc(CCNC(=O)c2ccc(NC(=O)CC3SC(N4CCCCC4)=NC3=O)cc2)cc1OC (stereo unspecified) was tested, and the inhibition was 9.04%.
For CNC(=O)NC(=O)C(C)N1CCN(C/C=C/c2ccccc2)CC1 (stereo unspecified), the inhibition was -0.128%.
With CN(CCc1ccccc1)C(=O)c1cccc(NC(=O)Cc2cccc(NC(=O)C3CCCN(C(=O)CCc4ccccc4)C3)c2)c1 (stereo unspecified) the inhibition was 10.3%.
CC(C(=O)NC1CCS(=O)(=O)C1)N1C(=O)/C(=C/c2ccc(Cl)cc2)SC1=S (stereo unspecified) was tested, and the inhibition was 180% (active).
With COc1cc2c(cc1OC)C(C(C)C)=NC(C)(C)C2 the inhibition was -260%.
For O=C1/C(=C\c2ccc([N+](=O)[O-])cc2)CS(=O)(=O)C/C1=C/c1ccc([N+](=O)[O-])cc1, the inhibition was -5.87%.
COc1ccccc1N(CC(=O)Nc1c(C)n(C)n(-c2ccccc2)c1=O)S(=O)(=O)c1ccccc1 gave an inhibition of 33.3%.
For O=C(Nc1ccc(S(=O)(=O)N2CCOCC2)cc1)C1CCN(S(=O)(=O)c2ccc(Cl)cc2)CC1, the inhibition was 1.41%.
With C/C(=N\NC(=O)Cc1ccc(Cl)cc1)c1ccccn1 the inhibition was 1.88%.
Cc1cccc2sc(N(CCCN(C)C)C(=O)CCS(=O)(=O)c3ccccc3)nc12 was tested, and the inhibition was 30.9%.
With CC/C(=C(/c1ccccc1)c1ccc(OCC[N+](C)(C)C)cc1)c1ccccc1 the inhibition was -16.1%.
In the case of COc1cc(/C=C/c2ccc(/C=C/c3cc(OC)c(OC)c(OC)c3)cc2)cc(OC)c1OC, the inhibition is reported as 1.49%.
With Cc1c(CCOC(=O)c2cc([N+](=O)[O-])ccc2Cl)sc[n+]1CCCCS(=O)(=O)[O-] the inhibition was 12.5%.
CSCCC(NC(=O)COc1ccccc1)C(=O)OCc1ccc(Cl)cc1 (stereo unspecified) was tested, and the inhibition was -1.24%.
For COc1ccc(CC(=O)NC(C)c2ccc(Cl)c(Cl)c2)cc1S(=O)(=O)N1CCOCC1 (stereo unspecified), the inhibition was -2.98%.
CCOc1ccc(-n2c(SCC(=O)Nc3ccc(OC)cc3)nc3sc4c(c3c2=O)CCN(C)C4)cc1 gave an inhibition of 11.2%.
C[C@H](O)[C@@H]1C(=O)N2CCc3ccc(N4CCOCC4)cc3[C@@H]2C[C@@H]1N(C)C(=O)C(C)(C)C was tested, and the inhibition was 0.072%.
Work on COc1cc2c(cc1OC)C(Nc1ccc(S(N)(=O)=O)cc1)=NC(C)(C)C2 yielded an inhibition of -0.292%.
With CC(=NNC(=S)N1CCCCCC1)c1ccccn1 the inhibition was 16.2%.
Work on COc1ccc(C(CNC(=O)c2cc(S(=O)(=O)Nc3cccc(C)c3)ccc2C)N2CCCC2)cc1 (stereo unspecified) yielded an inhibition of 22.1%.
With COc1ccccc1NC(=S)NC(=O)C(C)C the inhibition was -8.37%.
Compound COC(=O)C1CC2=C(CC(C)(C)CC2=O)N(c2ccccc2)C1=O (stereo unspecified) has an inhibition of -0.664%.
In the case of COC(=O)/C=C\C(=O)Nc1cccc([N+](=O)[O-])c1, the inhibition is reported as 68.2% (active).
CC(NC(=O)c1ccccc1)C(=O)OCC(=O)Nc1cccc(S(=O)(=O)N2CCCC2)c1 (stereo unspecified) showed an inhibition of 9.23%.
In the case of CC1CCN(CC(O)COc2ccc(C(=O)c3ccccc3)cc2)CC1 (stereo unspecified), the inhibition is reported as 0.839%.
In the case of Cc1ccc(C(C[N+](=O)[O-])c2c(C)cc3ccccn23)cc1 (stereo unspecified), the inhibition is reported as 2.3%.
With Cc1ccc(C(=O)CNc2ccc(F)cc2)cc1 the inhibition was -2.53%.
O=C(Nc1ccc2c(c1)OCCO2)C1CCCC1 gave an inhibition of -1.87%.
Compound CCCSc1nc2sc3c(c2c(=O)n1-c1ccc(OC)cc1)CCN(C)C3 has an inhibition of 0.409%.
In the case of C=CCNC(=O)C1CC2c3ccccc3C1c1ccccc12 (stereo unspecified), the inhibition is reported as 50.9% (active).
FC(F)(F)c1ccc(-c2cccc3c2C2CC3CCN2Cc2ccccc2)cc1 (stereo unspecified) gave an inhibition of -0.156%.
With Cc1c[n+]([O-])ccc1[N+](=O)[O-] the inhibition was -8.76%.
Compound Cn1c(=O)[nH]c2c(c(C(=O)O)nn2C)c1=O has an inhibition of 7.13%.
O=C(O)c1ccc(S(=O)(=O)c2ccccc2)s1 gave an inhibition of -2.02%.
Cc1cccc(CC2(O)C(=O)Nc3ccccc32)n1 (stereo unspecified) gave an inhibition of -2.36%.
In the case of CCC(C)C1(C2CCCC2)NC(=O)NC1=O (stereo unspecified), the inhibition is reported as -0.893%.
With Cc1cc(C)nc(N2CCC(C(=O)Nc3ccc4c(c3)OCCO4)CC2)n1 the inhibition was 54.4% (active).
In the case of C[N+]1(CC(O)COc2ccccc2)CCN(C(=O)c2ccc([N+](=O)[O-])cc2)CC1 (stereo unspecified), the inhibition is reported as 52.5% (active).
COc1ccc(CNC(=O)COC(=O)C2=Cc3ccccc3OC2)cc1 was tested, and the inhibition was 7.22%.
Work on CCc1c(Nc2ccccc2C)nc(N)[nH]c1=O yielded an inhibition of -5.27%.
Cc1cn(C2CC(O)C(CO)O2)c(=O)n(CCCc2ccccc2)c1=O (stereo unspecified) showed an inhibition of 5.62%.
Cc1cccc(-n2c(SCC(N)=O)nc3c(c2=O)C2(CCCCC2)Cc2ccccc2-3)c1 was tested, and the inhibition was 53.5% (active).
In the case of Cc1cccc(NC(=S)N2CCC(C(=O)c3ccc(F)cc3)CC2)c1, the inhibition is reported as -3.47%.
O=[N+]([O-])c1ccc(C=NN=Cc2ccc([N+](=O)[O-])cc2)cc1 showed an inhibition of -12.3%.
COc1ccc(S(=O)(=O)NC(C)C(=O)Nc2cccc([N+](=O)[O-])c2)cc1 (stereo unspecified) gave an inhibition of -0.177%.
CNc1nc(=O)n(C2CCCO2)cc1C (stereo unspecified) was tested, and the inhibition was 12.5%.
Compound O=C(Nc1ccc2c(c1)OCCO2)C1CCCN(c2ncccn2)C1 (stereo unspecified) has an inhibition of -8.66%.
O=C(O)c1ccc(Cn2cnc3c(=S)nc[nH]c32)cc1 gave an inhibition of 0.573%.
In the case of COc1cccc(CNC(=O)CCCC(=O)Nc2cccc([N+](=O)[O-])c2)c1, the inhibition is reported as -7.21%.
With Cc1nn(-c2ccc(F)cc2)c(Cl)c1/C=C(/CCC(=O)O)c1nc2ccccc2s1 the inhibition was 3.42%.
C=CCCC(=O)N1C[C@H]2CON(C)[C@H]2C[C@H]1c1cccc(Nc2ccccc2)c1 was tested, and the inhibition was 7.97%.
Compound Cc1ccc(C(=O)O)c(NC=O)c1OCc1ccccc1 has an inhibition of 2.64%.
O=C1CC(C(=O)O)NC(=S)N1 (stereo unspecified) gave an inhibition of -12.1%.
For Oc1c(Cl)cc(Cl)c(Cl)c1Cc1c(O)c(Cl)cc(Cl)c1Cl, the inhibition was 70.6% (active).
With CC(C)C(=O)Nc1c2c(nn1-c1ccccc1)CSC2 the inhibition was 2.65%.
Compound C=CCNC(=O)C1CC=CCC1C(=O)O (stereo unspecified) has an inhibition of -1.04%.
